Compound activity from PubChem.
Sampled rows, rich in hits. Any-hit rate of the full collection: about 3.6%.
BoNT A protease: BoNT A light chain protease inhibition | multiplex microsphere protease substrate cleavage, flow cytometry | inhibition, % at 10 µM | 0.17% of 360,000 active; further: plate controls were buffer without enzyme for full effect and enzyme alone for no effect
Autofluor counter: flagged as autofluorescent in microsphere protease counterscreen; fluorescence intensity (concentration not given with the values); AID 624483; 3.1% of 360,000 active; compound autofluorescence counterscreen, microsphere flow cytometry; active compounds read high; in the data active means fluorescence intensity above about 16000; inconclusive means no clear call, values can overlap the other calls
MazEF act: activators of E. coli MazEF toxin-antitoxin RNase | P0AE70 | FAM/BHQ RNA-DNA oligo cleavage fluorescence, 5 h | activation, % at 20 µM | 0.32% of 350,000 active | AID 504720; in the data active means activation above about 50%
Anthrax LF inh2: blocks Bacillus anthracis lethal factor protease; P15917; multiplex microsphere protease cleavage assay, LF; inhibition, % at 10 µM; 0.12% of 360,000 active; AID 588501; further: plate controls were buffer without enzyme for full effect and enzyme alone for no effect
BoNT F protease: inhibitors of Botulinum neurotoxin F light chain protease; AID 588497; 0.22% of 360,000 active; inhibition, % at 10 µM; Multiplex microsphere protease cleavage assay, flow cytometry; in the data active means inhibition above about 35%, passing the limit was not always enough; inconclusive means no clear call, values can overlap the other calls; further: plate controls were buffer without enzyme for full effect and enzyme alone for no effect
Starred values were filed as active, the others as inactive; ? = inconclusive; nt = no result given; + = active, no number; ! = repeats disagree. Unless noted, no stated cut-off is given here; in the data, active means inhibition above about 30%; inconclusive means no clear call, values can overlap the other calls; inactive means below that.

SMILES	BoNT A protease	Autofluor counter	MazEF act	Anthrax LF inh2	BoNT F protease
CCOC(=O)N1CCN(C(=O)C2CCN(Cc3ccc(O)c(OCC)c3)CC2)CC1	0	4817	7	-3	-2
O=C(O)COc1ccc(NC(=O)c2ccc3c(c2)C(=O)N(C2CCCCC2)C3=O)cc1	2	5361	-1	0	-2
Fc1ccccc1-c1nnc2c3ccccc3nc(N3CCOCC3)n12	1	19272*	10	-6	1
COC(=O)c1c(NC(=O)/C=C/c2ccco2)sc2c1CCC2	1	2004	57*	0	2
CC1Cc2ccccc2N1C(=O)COC(=O)c1cccnc1Cl (centres undefined)	?	16252*	6	-2	2
CCc1ccc(N/C(SCc2ccccc2C)=C(/C#N)C(=O)NCc2ccco2)cc1	-2	17346*	5	-5	-4
C[C@@H](C(=O)Nc1nccs1)N1C(=O)C2CC=CCC2C1=O (some centres undefined)	0	3580	5	-2	8
CCC(=O)N1CCc2cc(OC)c(OC)cc2C1COc1ccc(C(=O)OC)cc1 (centres undefined)	-2	21370*	-1	-1	-3
Cc1cc2c(c(=O)n1Cc1ccc3c(c1)OCO3)C(c1cccnc1)C(C#N)=C(N)O2 (centres undefined)	-1	20731*	1	-3	-3
CCc1ccccc1NC(=O)CSc1nc2n[nH]c(C)c2c(=N)n1-c1ccc(OC)cc1	0	4967	4	-3	3
CN1C(=O)C(=O)/C(=C(/O)c2ccccc2)C1c1ccc([N+](=O)[O-])cc1 (centres undefined)	-1	3889	8	-10	0
O=C(NC1CCN(Cc2nnnn2CCc2ccccc2)CC1)c1ccccc1F	3	22189*	2	-2	5
Cc1c(NC2(C#N)CCCC2)c(=O)n(-c2ccccc2)n1C	-3	7705	6	-3	-16
O=c1nc(/C=C/c2cccn2-c2ccc([N+](=O)[O-])cc2)cc(C(F)(F)F)[nH]1	0	2104	-9	-2	1
CC(=O)Cc1nsc(NC(=O)c2ccc(-c3ccc(Cl)cc3Cl)o2)n1	0	20376*	2	-6	-1
Cc1ccc(/C=C2\Oc3cc(OC(=O)N4CCOCC4)ccc3C2=O)cc1	-1	2382	5	-1	-16
CCN1C=CC(=C2C(=O)c3ccccc3C2=O)C=C1	-4	17505*	-8	-5	-9
Cc1ccc(C)c(S(=O)(=O)NCc2ccc(C(=O)NCc3ccco3)cc2)c1	0	3811	3	-4	?
CCOP(=O)(c1ccc(N(C)C)cc1)C(O)c1ccccc1OC (centres undefined)	?	18542*	-2	-12	5
CCCCNc1cc(C)oc(=O)c1C(C)=O	6	21662*	1	-2	6
CCN(CC)CCNC(=O)/C(=N\O)c1ccccn1	0	3970	7	-5	-3
Cc1ccc(-c2csc(N/N=C/c3ccco3)n2)cc1	0	23231*	11	-6	-6
CCOc1ccc(-n2c(COc3ccccc3)nnc2SCC(N)=O)cc1	0	4263	-1	-3	3
O=C1C(Cl)=C(NCCCN2CCOCC2)C(=O)N1CCc1ccccc1	0	22919*	-5	-9	-2
CCOC(=O)C1CCCN(C(=O)c2ccc3c(=O)n(CCOC)c(=S)[nH]c3c2)C1 (centres undefined)	1	20489*	0	-1	1
SMILES	BoNT A protease	Autofluor counter	MazEF act	Anthrax LF inh2	BoNT F protease
Cn1c(=O)n(Cc2ccccc2)c(=O)c2c1nc1n2CCCN1CCc1ccccc1	?	23593*	4	-5	-3
N#Cc1c(N)sc2c1CCN(CCc1ccccc1)C2	65*	5685	-2	1	-141
COc1ccc(CCNC(=O)c2cc(-c3cc(C)c(C)cc3O)n[nH]2)cc1OC	0	22479*	0	-2	0
COC(=O)Nc1sc2c(c1C(=O)NCc1ccco1)CCC2	?	20826*	-3	-2	1
CN(C(=O)c1cccc(NC(=O)Cc2cccc(NC(=O)C3CCCN(C(=O)C4CCC4)C3)c2)c1)C1CCC1 (centres undefined)	0	3723	-4	-5	3
COC(=O)c1nn2c(C(F)(F)F)cc(-c3ccc(Br)o3)nc2c1Br	2	10641	111*	-2	-6
CCOC(=O)c1nc(C)[nH]c1C(=O)OCC	?	22419*	-9	-4	0
Cn1c(COc2ccccc2)nnc1SCC(=O)Nc1ccc(N2CCOCC2)c(Cl)c1	?	17200*	-9	-4	-5
CCn1cc(C(=O)N2CC(C)CC(C)C2)c(=O)c2cc(S(=O)(=O)N(C)C)ccc21 (centres undefined)	-1	4547	9	-2	-10
c1ccc(-c2noc(CC3CCCCC3)n2)cc1	-5	6314	3	-2	-21
O=C(O)c1ccc2nc(C(F)(F)F)[nH]c2c1	?	21497*	8	0	-5
O=C(Oc1ccc[nH]c1=O)C1CC1	0	3392	5	-3	3
CC1CC(C)(C)N2C(=O)C3(Nc4ccccc4S3)c3cccc1c32 (centres undefined)	?	22846*	3	-3	-2
CCCCNC(=O)C(CC)Sc1nc2sc(C(=O)OC)c(C)c2c(=O)n1N (centres undefined)	-1	10263	8	7	-2
COc1ccc2c3n(nc2c1)CCN=C3c1ccc(Cl)cc1	1	4172	6	-4	-5
CCCCCc1ccc(-c2ccc(=O)[nH]n2)cc1	0	3900	3	0	4
Cc1ccc(C(=O)NCC(=O)OCCCOC(=O)CNC(=O)c2ccc(C)c(C)c2)cc1C	5	4286	4	0	0
O=C(NC1CCCCC1)N1CCC(c2nc3ccccc3[nH]2)CC1	1	22032*	1	-6	2
COc1ccc(-c2ccc(C(=O)Nc3cccc(NS(C)(=O)=O)c3)c3occc23)c(C)c1	0	3981	nt	-6	-7
O=C(NNC(=O)c1ccco1)c1cccc([N+](=O)[O-])c1	-1	4513	1	2	38*
CCOc1ccc(-c2c(=O)n(OCc3ccccc3Br)c3ccccc3[n+]2[O-])c(OCC)c1	0	4167	2	-2	-2
Oc1[nH]c2ccccc2c1N=Nc1ccccc1	0	4650	158*	0	0
COc1ccc(N/C=C2\CCOC2=O)cc1	0	16257*	-7	-2	0
CN1CCN(/C=N/C2=C(C#N)C(c3ccccc3)C3=C(CC(C)(C)CC3=O)O2)CC1 (centres undefined)	-1	22390*	-2	-2	-4
Cc1ccc2c(c1)NC(=O)CC(c1ccccc1)=N2	0	2714	1	-2	-1
Cn1c(=O)cc(OCCCC(=O)Nc2ccc3c(c2)OCCO3)c2ccccc21	2	21630*	9	-2	2
O=C(NNC(=O)c1ccc(-c2ccc([N+](=O)[O-])cc2)o1)c1ccncc1	nt	nt	-5	nt	nt
CC(C)Sc1ncnc2c1oc1ccccc12	0	23211*	4	-1	0
O=C(Nc1ccc2c(c1)OCO2)c1cc(-c2ccncc2)nc2ccccc12	2	3338	6	-11	-32
CC(=O)NC(C)C12CC3CC(CC(CC(=O)O)(C3)C1)C2 (centres undefined)	0	10629	-2	1	8
